Results from PubChem BioAssay (NCATS).
Inconclusive results are not listed. Activity calls are given as the source filed them. The call rests on the fitted dose curve; in most records, active means well fitted cell-killing curve with a large enough effect; inconclusive means small, poorly fitted or top-dose-only effect; inactive means flat fitted curve, though single readings scatter.

test: Vero cells viability qHTS for Zika virus inhibitors (AID 1347167); conditions: cytotoxicity counter-screen (Zika); series mostly up to 45.9 µM
Text: Avindra Nath, Ph.D., National Institute of Neurological Disorders and Stroke (NINDS), Bethesda, MD
Radhakrishnan Padmanabhan, Ph.D., Georgetown University (GU), Washington D.C.
Zika Virus causes congenital defects, including microcephaly and is associated with Guillain-Barre syndrome, eningoencephalitis and myelitis in infected adult. […] Using a target-based approach, we hope to establish a screening paradigm to uncover novel, cell-active NS2B-NS3 protease (Zika Virus) specific inhibitors from NCATS' collection of small molecules using qHTS.
Four assay panel was created to identify potential Zika Virus inhibitors. Namely, (1) GU unlinked NS2B-NS3 AMC tagged protease qHTS, (2) GU unlinked NS2B-NS3 Rhodamine tagged protease qHTS, (3) NINDS linked NS2B-NS3 AMC tagged protease qHTS, (4) NINDS linked NS2B-NS3 Rhodamine tagged protease qHTS. Identified inhibitors were screened against the Vero and HepG2 cell viability assays using CellTiter Glo to exclude cytotoxic compounds.
Early Translation Branch (ETB)
National Center for Advancing Translational Sciences (NCATS), Rockville, MD
National Institute of Health (NIH), Bethesda, Maryland
Vero and HepG2 Cell Viability Assay:
Vero and HepG2 cell cytotoxicity were determined using a luminescent readout with CellTiter Glo reagent (Promega, Madison, WI), which is based on measuring the ATP content within cells. Briefly, 4 microL of Vero or HepG2 cells at 2.5 x 10^5 cells/mL in DMEM containing 4% FBS were dispensed into 1536-well solid bottom tissue treated white plate using a Multidrop Combi dispenser (Thermo Scientific). Plates were incubated at 37 degrees C, 95% humidity, and 5% CO2 overnight to allow for cell attachment. Compounds were dissolved in DMSO at different concentrations and transferred via pintool (Wako Automation), for a final concentration of 0.029 µM - 57 microM. Plates were again incubated for 24 to 48 hours, followed by a 2 microL addition of CellTiter Glo. Finally, plates were incubated for 30 minutes at 37 degrees C and 5% CO2 before being read on a ViewLux (Perkin Elmer) for luminescence.

Compound	outcome
Cc1ccccc1CNc1ncnc2c1ncn2C1OC(CO)C(O)C1O (stereo unspecified)	inactive
S=c1[nH]c(-c2ccccc2)cn1-c1ccccc1	inactive
CN1CCN(c2cc3c(nn2)Oc2ccccc2N3C)CC1	inactive
CCCCN(CC)c1nc(C)nc2c1c(C)cn2-c1c(C)cc(C)cc1C	inactive
Oc1cc2c(cc1O)CN(C(=S)NCCc1ccc(Cl)cc1)CCC2	inactive
C=C[C@@H]1CN2CC[C@@H]1C[C@H]2[C@H](O)c1ccnc2ccc(OC)cc12	inactive
Cn1c(=O)c2[nH]c(-c3ccccc3)nc2n(C)c1=O	inactive
NC(=O)C(=O)O	inactive
COc1ccc(/C=C/c2nc(NCCCN(C)C)c3ccccc3n2)cc1	inactive
COC(=O)C1=C(C)NC(C)=C(C(=O)OC)C1c1cccc(NC(=O)NCCCN2CCC(c3cccc(OC)c3)CC2)c1	inactive
COc1ccc(Br)cc1S(=O)(=O)NC(=O)/C=C/c1ccccc1Cc1ccc2ccccc2c1	inactive
